Reference: publication PMC4336329 (PLoS ONE, 2015)
The whole screen tested about 310,000 compounds, of which about 2,200 (0.71%) showed an effect of 50% or more. The effect is printed as a negative number. This excerpt belongs to a sample that is enriched for strong results.

Molecular target: human ether-à-go-go-related gene (hERG) potassium channel (human, UniProt Q12809)
Test: primary screen, population patch clamp on CHO cells stably expressing hERG; higher = less effect of the substance

Sequence of human ether-à-go-go-related gene (hERG) potassium channel (Q12809 whole entry, looked up): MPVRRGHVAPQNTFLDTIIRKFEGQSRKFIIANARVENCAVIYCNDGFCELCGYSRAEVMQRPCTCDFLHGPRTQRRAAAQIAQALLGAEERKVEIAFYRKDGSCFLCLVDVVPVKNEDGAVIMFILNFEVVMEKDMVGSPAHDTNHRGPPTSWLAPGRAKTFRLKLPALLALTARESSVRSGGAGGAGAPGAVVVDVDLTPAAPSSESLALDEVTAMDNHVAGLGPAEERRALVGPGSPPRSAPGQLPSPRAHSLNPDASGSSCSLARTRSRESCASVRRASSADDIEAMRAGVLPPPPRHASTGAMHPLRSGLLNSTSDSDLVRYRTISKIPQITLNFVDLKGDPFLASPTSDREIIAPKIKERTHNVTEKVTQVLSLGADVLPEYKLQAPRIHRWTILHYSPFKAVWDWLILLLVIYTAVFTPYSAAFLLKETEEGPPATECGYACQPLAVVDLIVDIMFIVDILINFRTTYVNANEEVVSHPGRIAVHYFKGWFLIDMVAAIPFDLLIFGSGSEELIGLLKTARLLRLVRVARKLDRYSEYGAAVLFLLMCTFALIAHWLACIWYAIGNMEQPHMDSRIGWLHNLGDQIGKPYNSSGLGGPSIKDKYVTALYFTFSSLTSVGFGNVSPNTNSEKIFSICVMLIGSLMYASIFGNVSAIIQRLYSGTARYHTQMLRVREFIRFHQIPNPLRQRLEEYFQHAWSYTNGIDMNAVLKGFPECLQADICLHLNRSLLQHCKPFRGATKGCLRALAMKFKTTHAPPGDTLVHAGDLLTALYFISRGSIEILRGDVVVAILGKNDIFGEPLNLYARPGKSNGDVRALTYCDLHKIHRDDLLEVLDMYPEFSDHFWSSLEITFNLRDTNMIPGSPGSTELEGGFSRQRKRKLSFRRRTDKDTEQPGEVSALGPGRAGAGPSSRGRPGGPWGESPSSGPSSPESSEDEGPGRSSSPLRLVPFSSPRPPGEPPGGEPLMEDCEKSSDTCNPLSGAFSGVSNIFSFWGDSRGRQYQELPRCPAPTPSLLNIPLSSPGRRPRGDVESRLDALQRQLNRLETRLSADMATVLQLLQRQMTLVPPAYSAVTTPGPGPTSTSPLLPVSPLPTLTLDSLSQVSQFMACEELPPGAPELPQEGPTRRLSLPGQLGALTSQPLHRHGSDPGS

SMILES	hERG current change (%, negative = inhibition) at 1uM [%]
Cc1cccc(OCC(=O)N2CCN(S(C)(=O)=O)CC2)c1	9.87
O=C(c1sc2cc(Cl)ccc2c1Cl)N1CCN(CCc2ccccn2)CC1	-36.6
c1cncc(-c2nnc(SCc3cccc4ccccc34)o2)c1	0.0047
COc1ccc(NC(=O)CCN2CCN(C/C=C/c3ccccc3)CC2)cc1	-37.8
O=C1C=C(c2ccc3ncccc3c2)C[C@@H](c2ccc3c(c2)OCO3)C1	9.3
CCc1ccc(CN2CCC(n3nccc3NC(=O)c3ccccc3)CC2)o1	-6.11
COc1ccc(S(=O)(=O)N2CCC(C(=O)NCCc3ccccc3)CC2)cc1	9.96
c1ccc(-c2nc(N3CCCCCC3)c3ccccc3n2)nc1	-82.3
CCC(CC)c1nnc(NC(=O)C23CC4CC(CC(NC(C)=O)(C4)C2)C3)s1	0.699
Cc1c(C)c2ccc(OCC(=O)NCCCn3ccnc3)c(C)c2oc1=O	-11.1
O=C(CCSc1nc2ccccc2o1)N1CCOCC1	8.39
Cc1cc2cc3c(=O)[nH]c(=O)[nH]c3nc2cc1C	12.1
CCOc1ccc(CCNC(=O)c2cc(C)nc3ccccc23)cc1OCC	-10.6
COc1cc(/C=C/C(=O)OCC(=O)N2CCCc3ccccc32)ccc1OCC#N	14.6
O=C(O)C(=O)O.O=C(c1ccccc1)c1ccc(OCC(O)CNCc2ccc(F)cc2)cc1 (stereo not shown)	-0.143
Cc1ccc(S(=O)(=O)N(CC(O)CN2CCCCC2)c2ccccc2)cc1.Cl (stereo not shown)	-60.5
O=C(CCN1C(=O)C2C3C=CC(C3)C2C1=O)N1CCN(c2ccc([N+](=O)[O-])cc2)CC1 (stereo not shown)	-49.5
C=CCOc1ccccc1CN1CCC(Cc2ccccc2)CC1	-51.6
C=CCn1c(SCCN2CCCC2)nc2c([nH]c3ccccc32)c1=O	-63.9
O=C(Nc1ccc(NC(=O)c2cccc([N+](=O)[O-])c2)cc1)c1cccc([N+](=O)[O-])c1	9.44
O=C(O)C=C(Br)Br	7.58
COc1ccc(-c2csc(N(CCCN(C)C)C(=O)c3ccccc3Cl)n2)cc1.Cl	-12.5
CCN1C(=O)[C@H]2[C@@H](c3ccc(-c4ccc(OC)cc4)cc3)N3CCC[C@@]3(C(=O)OC)[C@H]2C1=O.O=C(O)C(F)(F)F	11.6
COc1ccc(CCn2c(=N)c(C(=O)NCC3CCCO3)cc3c(=O)n4ccccc4nc32)cc1OC (stereo not shown)	-79.9
Cc1cc(NCCN2CCOCC2)c2ccc3ccccc3c2n1	-58.3
Cc1nonc1OCCNc1ccc([N+](=O)[O-])cc1	-17.1
CCOc1cc(/C=N/NC(=O)c2cccnc2)ccc1O	7.47
O=C(CN1CCN(C(C(=O)Nc2ccc(Cl)cc2C(F)(F)F)c2ccccc2)CC1)NC1CC1 (stereo not shown)	-50.1

SMILES	hERG current change (%, negative = inhibition) at 1uM [%]
CCOC(=O)CSc1ncnc2c(C(=O)OCC)c3n(c12)CCC3	-10.4
Cc1ccc(C)c(CN2C(=O)CSc3ccc(C(=O)NCCN4CCOCC4)cc32)c1	20.1
O=C(CN(C(=O)C1COc2ccccc2O1)c1ccccc1)NCC1CCCO1 (stereo not shown)	-9.34
CC(=O)Nc1ccc(S(=O)(=O)N2CCN(S(=O)(=O)c3ccccc3)CC2)cc1	10.1
CCc1ccc2c(CN(CC)Cc3nc4ccccc4c(=O)[nH]3)cc(=O)oc2c1	-60.5
CC1CCCC(N2CCN(C(=O)c3cccc(F)c3)CC2)C1.O=C(O)C(=O)O (stereo not shown)	8.59
CCOC(=O)c1oc2ccccc2c1CN1CCN(C)CC1.Cl	-50.2
COc1cc(C(=O)O)c2c(c1C)OC(=O)c1c(C)cc(O)c(C=O)c1O2	22.5
CCOC(=O)c1ccc(NC(=O)Nc2cccc(C)n2)cc1	10
O=c1nc(-c2ccccc2)cc(C(F)(F)F)[nH]1	21.3
CN(C)/N=C/C=C1\CCC/C(=C/c2cccs2)C1=O	7.9
C=CCNc1cnn(-c2ccc(C)cc2)c(=O)c1Sc1ccc(C)cc1	13.8
O=C(c1ccc(O)cc1)c1ccc(Cl)cc1	-3.35
CC1CCN(C(=O)c2cccc(S(=O)(=O)N3CCCCC3)c2)CC1	2.17
N#Cc1cccc(Nc2c3c(nc4ccccc24)CCCC3)c1	-60.5
Cc1cc(C)n(-c2cc(N3CCN(C(=O)c4ccc(C(C)(C)C)cc4)CC3)ccc2[N+](=O)[O-])n1	3.39
C=CCOc1cccc(C2/C(=C(/O)c3ccc(F)cc3)C(=O)C(=O)N2CCN2CCOCC2)c1 (stereo not shown)	12.9
COc1ccccc1N1CCN(CCCCOc2ccc(F)cc2)CC1.Cl	-71.5
O=C(O)/C=C\C(=O)O.O=[N+]([O-])c1ccc2nc(N3CCNCC3)ccc2c1	1.34
N#Cc1cccc(NC(=O)COc2ccc(-n3ccnc3)cc2)c1	-51
O=C(NCc1cccnc1)/C(=C/c1ccccc1)NC(=O)c1ccccc1	-23.3
O=C(c1ccc(CNc2c(N3CCCC3)c(=O)c2=O)cc1)N1CCc2ccccc2C1	-3.76
O=C(NCC1CCCN(Cc2cccc(C(F)(F)F)c2)C1)c1ccc(F)cc1 (stereo not shown)	-5.71
O=C(c1ccc2c(c1)N(Cc1ccccc1)C(=O)CS2)N1CCOCC1	1.45
CN(Cc1c(F)cccc1Cl)C(=O)CNC(=O)c1ccc2c(c1)OCO2	13.8
CCOc1ccc(/C=N/N2C(C)CCCC2C)cc1 (stereo not shown)	12
COc1ccc(C2=NOC(C(=O)NCc3cccs3)C2)cc1 (stereo not shown)	21.3
